# Laboratory results from PubChem BioAssay (Tox21).
# Values without a mark were called inactive. Results filed as inconclusive are left out. Where a call stands in place of a potency, no number is given. Active and inactive are the calls of the source. Unless noted, the call rests on the fitted dose curve; in most records, active means well fitted curve in the direction sought with a large enough effect in the repeat runs; inconclusive means weak or mixed curves; inactive means no such curve, though single readings can be large; an effect the other way counts as inactive or inconclusive.
# Legend:
# [1] = qHTS assay to identify small molecule agonists of the hypoxia (HIF-1) signaling pathway - cell viability counter screen (AID 1224844; calls by dose curve; further: nearly all actives have a fitted effect of over 50% in size; further: potency means the concentration at half of the fitted maximal effect)
# Method in brief: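 Viability counter screen: HRE-bla ME-180 cells plated 5 hrs before compound addition, treated 17 hrs at 37C and 5% CO2, then CellTiter-Glo added after the FRET reporter read; luminescence after 30 min.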
# [2] = qHTS assay to identify small molecule agonists of the hypoxia (HIF-1) signaling pathway (AID 1224846; active means well fitted activation curve with a large enough effect in the signal ratio in the repeat runs, not every such curve was filed as active; the % refers to the signal ratio)
# Method in brief: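 Agonist mode reporter screen. ME-180 cells stably expressing bla under HRE control received test compounds in DMSO for 17 hrs (37C, 5% CO2), and beta-lactamase activity was then detected with the CCF4-AM FRET substrate.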
# [3] = qHTS assay to identify small molecule agonists of H2AX - cell viability counter screen (AID 1224847; calls by dose curve; further: top concentration of the series differs between compounds; nearly all actives have a fitted effect of over 30% in size)
# Method in brief: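 Cytotoxicity counter screen in wild-type CHO-K1 cells: a 3 hr compound treatment at 37C across 15 concentrations, followed by CellTiter-Glo luminescence to gauge viable cells.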
# [4] = qHTS RealTime-Glo MT Cell Viability Assay in HepG2 cells - 24 hour (AID 1224867); further: nearly all actives have a fitted effect of over 50% in size
# Method in brief: (§1)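 Luminescence read-out: viable HepG2 cells reduce a prosubstrate to a NanoLuc substrate, giving a signal proportional to live cell number. Reads taken at 0, 8, 16, 24, 32 and 40 h of compound exposure at 37 C.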
# [5] = qHTS RealTime-Glo MT Cell Viability Assay in HEK293 cells - 32 hour (AID 1224868); further: nearly all actives have a fitted effect of over 50% in size; further: potency means the concentration at half of the fitted maximal effect
# Method in brief: (§2)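 Nonlytic real-time viability readout: viable cells convert prosubstrate to NanoLuc substrate, giving luminescence proportional to live cell number. HEK293, 600 cells/well, compound added after 5 h, continuous culture at 37 C.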
# [6] = A CellTox Green Cytotoxicity Assay to monitor cytotoxicity in HEK293 cells - 0 hour (AID 1224869); further: nearly all actives have a fitted effect of over 50% in size; further: potency means the concentration at half of the fitted maximal effect
# Method in brief: (§3)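 Dead-cell fluorescence measured kinetically: asymmetric cyanine dye, HEK293, 600 cells/well, 5 h settle, 23 nL cpd/DMSO, 37 C, reads 0–40 h every 8 h.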
# [7] = qHTS RealTime-Glo MT Cell Viability Assay in HepG2 cells - 40 hour (AID 1224870); further: nearly all actives have a fitted effect of over 50% in size
# Method in brief: (§4)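 HepG2 cells (600/well) mixed with RealTime-Glo MT reagent, settled 5 h at 37 C/5% CO2 before compound addition. Nonlytic NanoLuc luminescence from viable-cell prosubstrate reduction read repeatedly during 40 h treatment at 37 C.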
# [8] = qHTS RealTime-Glo MT Cell Viability Assay in HepG2 cells - 8 hour (AID 1224873); further: nearly all actives have a fitted effect of over 55% in size
# Method in brief: as §4
# [9] = qHTS RealTime-Glo MT Cell Viability Assay in HEK293 cells - 40 hour (AID 1224874); details: RealTime-Glo luminescence; max response: hits give low values; further: nearly all actives have a fitted effect of over 50% in size; further: potency means the concentration at half of the fitted maximal effect
# Method in brief: (§5)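 600 HEK293 cells per well, dispensed already mixed with RealTime-Glo MT reagents. Compound dosing came 5 h later. The same wells were read for luminescence at 0, 8, 16, 24, 32 and 40 h of exposure at 37 C.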
# [10] = A CellTox Green Cytotoxicity Assay to monitor cytotoxicity in HEK293 cells - 24 hour (AID 1224875); further: nearly all actives have a fitted effect of over 45% in size; further: potency means the concentration at half of the fitted maximal effect
# Method in brief: as §3
# [11] = A CellTox Green Cytotoxicity Assay to monitor cytotoxicity in HepG2 cells - 16 hour (AID 1224876); further: nearly all actives have a fitted effect of over 45% in size
# Method in brief: (§6)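 First, HepG2 cells (600/well) mixed with reagent were plated; second, after 5 h at 37 C they received compounds via pintool; third, fluorescence was measured at 0 h through 40 h at 8 h intervals.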
# [12] = qHTS RealTime-Glo MT Cell Viability Assay in HepG2 cells - 32 hour (AID 1224877); further: nearly all actives have a fitted effect of over 55% in size
# Method in brief: as §1
# [13] = A CellTox Green Cytotoxicity Assay to monitor cytotoxicity in HepG2 cells - 24 hour (AID 1224878); further: nearly all actives have a fitted effect of over 45% in size; further: potency means the concentration at half of the fitted maximal effect
# Method in brief: as §6
# [14] = A CellTox Green Cytotoxicity Assay to monitor cytotoxicity in HepG2 cells - 40 hour (AID 1224879); further: nearly all actives have a fitted effect of over 40% in size; further: potency means the concentration at half of the fitted maximal effect
# Method in brief: as §6
# [15] = qHTS RealTime-Glo MT Cell Viability Assay in HEK293 cells - 0 hour (AID 1224880); further: top concentration of the series differs between compounds; nearly all actives have a fitted effect of over 45% in size
# Method in brief: as §5
# [16] = qHTS assay to identify small molecule agonists of the estrogen related receptor (ERR) signaling pathway from Tox21 library (AID 1224849; calls by dose curve; further: nearly all actives have a fitted effect of over 15% in size); details: ERR reporter cell line, ONE-Glo luciferase, 18 h; at 92.4 µM (top of the series) unless noted
# Method in brief: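 Quantitative HTS in agonist format: NTP ERR cell line, compounds transferred in DMSO after 6 h plating, 18 h incubation at 37 C, ONE-Glo luminescence endpoint.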
# [17] = A CellTox Green Cytotoxicity Assay to monitor cytotoxicity in HEK293 cells - 40 hour (AID 1224871); further: nearly all actives have a fitted effect of over 45% in size; further: potency means the concentration at half of the fitted maximal effect
# Method in brief: as §3
# [18] = qHTS RealTime-Glo MT Cell Viability Assay in HEK293 cells - 16 hour (AID 1224872); further: nearly all actives have a fitted effect of over 50% in size; further: potency means the concentration at half of the fitted maximal effect
# Method in brief: as §2
# [19] = qHTS assay to identify small molecule antagonists of the estrogen related receptor (ERR) signaling pathway from Tox21 library (AID 1224848); further: nearly all actives have a fitted effect of over 50% in size; further: potency means the concentration at half of the fitted maximal effect
# Method in brief: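 Compounds dissolved in DMSO are pin-transferred onto ERR reporter cells (2,000 per well) that have settled for 6 h at 37 C. Plates then incubate 18 h at 37 C before ONE-Glo luciferase reagent and a luminescence read 30 min later.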
# [20] = qHTS assay to identify small molecule agonists of H2AX (AID 1224845; active means well fitted activation curve with a large enough effect in the signal ratio in the repeat runs, not every such curve was filed as active; the % refers to the signal ratio)
# Method in brief: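 Wild-type CHO-K1 cells, plated overnight, exposed 3hr at 37C to 15 concentrations (0.76% DMSO final). Lysed, then HTRF anti-pH2AX (S139) cryptate and anti-H2AX-d2 antibodies, 24 hr room temperature; 665/620 nm emission read.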
structure (smiles),measurement,setting,value
O=[N+]([O-])c1ccc2c3c(cccc13)CC2,Potency,[1],inactive
same,outcome,[2],inactive
same,Potency,[3],inactive
same,Potency,[4],inactive
same,Potency,[5],inactive
same,Potency,[6],inactive
same,Potency,[7],inactive
same,Potency,[8],inactive
same,max response,[9],1.98%
same,Potency,[10],inactive
same,Potency,[11],inactive
same,Potency,[12],inactive
same,Potency,[13],inactive
same,Potency,[14],inactive
same,outcome,[15],inactive
CCCSP(=S)(OCC)Oc1ccc(Cl)cc1Cl (stereo not drawn),Potency,[1],inactive
same,outcome,[2],inactive
same,"activity change, positive = activation",[16],2.16%
same,Potency,[5],inactive
same,Potency,[6],inactive
same,Potency,[7],inactive
same,Potency,[17],inactive
same,Potency,[18],inactive
same,Potency,[8],inactive
same,max response,[9],1.03%
same,Potency,[10],inactive
same,Potency,[11],inactive
same,Potency,[12],inactive
same,Potency,[13],inactive
same,Potency,[14],inactive
same,outcome,[15],inactive
CC(COc1ccc(Oc2ccccc2)cc1)Oc1ccccn1 (stereo not drawn),Potency,[1],inactive
same,outcome,[2],inactive
same,"activity change, positive = activation",[16],0.411%
same,Potency,[4],inactive
same,Potency,[6],inactive
same,Potency,[7],inactive
same,Potency,[17],inactive
same,Potency,[8],inactive
same,Potency,[10],inactive
same,Potency,[11],inactive
same,Potency,[12],inactive
same,Potency,[13],inactive
same,Potency,[14],inactive
same,outcome,[15],inactive
CC(C)CC(N(C)C)C1(c2ccc(Cl)cc2)CCC1 (stereo not drawn),Potency,[1],inactive
same,outcome,[2],inactive
same,Potency,[19],inactive
same,"activity change, positive = activation",[16],1.9% [at 42.5 µM]
same,Potency,[4],inactive
same,Potency,[5],inactive
same,Potency,[6],inactive
same,Potency,[7],inactive
same,Potency,[17],23.9 µM (active)
same,Potency,[18],inactive
same,Potency,[8],inactive
same,max response,[9],-6.91%
same,Potency,[10],23.9 µM (active)
same,Potency,[12],inactive
same,outcome,[15],inactive
CCOC(=O)C(c1c(O)c2ccccc2oc1=O)c1c(O)c2ccccc2oc1=O,Potency,[20],inactive
same,Potency,[5],inactive
same,Potency,[6],inactive
same,Potency,[7],inactive
same,Potency,[17],inactive
same,Potency,[18],inactive
same,Potency,[8],inactive
same,max response,[9],4.14%
same,Potency,[11],inactive
same,Potency,[12],inactive
same,Potency,[13],inactive
same,Potency,[14],inactive
COc1cccc2c1cc([N+](=O)[O-])c1c(C(=O)O)cc3c(c12)OCO3,Potency,[1],54.9 µM (active)
same,Potency,[3],inactive
same,Potency,[19],4.86 µM (active)
same,"activity change, positive = activation",[16],-37.1%
same,Potency,[4],inactive
same,Potency,[5],2.45 µM (active)
same,Potency,[6],inactive
same,Potency,[7],inactive
same,Potency,[17],inactive
same,Potency,[18],12.3 µM (active)
same,Potency,[8],inactive
same,Potency,[9],2.19 µM (active)
same,Potency,[11],inactive
same,Potency,[13],21.9 µM (active)
O=[N+]([O-])c1cc(Cl)c(Cl)c(Cl)c1,Potency,[1],inactive
same,outcome,[2],inactive
same,Potency,[3],inactive
same,Potency,[5],inactive
same,Potency,[6],inactive
same,Potency,[17],21.7 µM (active)
same,Potency,[18],inactive
same,max response,[9],5.08%
same,Potency,[11],inactive
same,Potency,[12],inactive
same,Potency,[13],inactive
same,Potency,[14],inactive
same,outcome,[15],inactive
c1cc[c]([Hg][c]2ccccc2)cc1,Potency,[1],49 µM (active)
same,Potency,[3],inactive
same,Potency,[5],30.9 µM (active)
same,Potency,[6],inactive
same,Potency,[7],inactive
same,Potency,[17],34.7 µM (active)
same,Potency,[8],inactive
same,Potency,[9],24.5 µM (active)
same,Potency,[10],43.6 µM (active)
same,Potency,[11],inactive
same,Potency,[12],inactive
same,Potency,[13],43.6 µM (active)
same,Potency,[14],49 µM (active)
same,outcome,[15],inactive
CCOP(=S)(Oc1cnc(C(C)(C)C)nc1)OC(C)C (stereo not drawn),Potency,[1],inactive
same,outcome,[2],inactive
same,"activity change, positive = activation",[16],-20.7%
same,Potency,[4],inactive
same,Potency,[5],inactive
same,Potency,[6],inactive
same,Potency,[7],inactive
same,Potency,[18],inactive
same,Potency,[8],inactive
same,max response,[9],-10.5%
same,Potency,[10],inactive
same,Potency,[11],inactive
same,Potency,[12],inactive
same,Potency,[13],inactive
same,Potency,[14],inactive
same,outcome,[15],inactive
Nc1c(Br)cc([N+](=O)[O-])cc1[N+](=O)[O-],Potency,[1],inactive
same,outcome,[2],inactive
same,"activity change, positive = activation",[16],-26.5%
same,Potency,[4],inactive
same,Potency,[5],inactive
same,Potency,[6],inactive
same,Potency,[7],inactive
same,Potency,[18],inactive
same,max response,[9],-10.5%
same,Potency,[10],inactive
same,Potency,[11],inactive
same,Potency,[12],inactive
same,Potency,[13],inactive
same,Potency,[14],inactive
same,outcome,[15],inactive
CCCCOC(=O)c1ccccc1C(=O)O,outcome,[2],inactive
same,Potency,[3],inactive
same,Potency,[4],inactive
same,Potency,[5],inactive
same,Potency,[6],inactive
same,Potency,[17],inactive
same,Potency,[18],inactive
same,Potency,[8],inactive
same,max response,[9],1.78%
same,Potency,[10],inactive
same,Potency,[11],inactive
same,Potency,[12],inactive
same,Potency,[13],inactive
same,Potency,[14],inactive
same,outcome,[15],inactive
CN1C(=S)CN=C(c2ccccc2)c2cc(Cl)ccc21,Potency,[1],inactive
same,outcome,[2],inactive
same,Potency,[3],inactive
same,Potency,[6],5.35 µM (active)
same,Potency,[18],inactive
same,Potency,[8],inactive
same,Potency,[11],inactive
same,Potency,[12],inactive
same,Potency,[13],inactive
same,Potency,[14],inactive
same,outcome,[15],inactive
CC(=O)[C@H]1CC[C@H]2[C@@H]3CC[C@H]4C[C@H](O)CC[C@]4(C)[C@H]3C(=O)C[C@]12C,Potency,[20],inactive
same,Potency,[3],inactive
same,"activity change, positive = activation",[16],-14.9% [at 42.5 µM]
same,Potency,[4],inactive
same,Potency,[6],inactive
same,Potency,[17],inactive
same,Potency,[18],inactive
same,Potency,[8],inactive
same,max response,[9],-27.6%
same,Potency,[10],inactive
same,Potency,[11],inactive
same,Potency,[12],inactive
same,Potency,[13],inactive
same,Potency,[14],inactive
same,outcome,[15],inactive
[Cl][Sn]([Cl])([Cl])[Cl],Potency,[1],inactive
same,outcome,[2],inactive
same,Potency,[3],inactive
same,Potency,[4],inactive
same,Potency,[7],inactive
same,Potency,[18],inactive
same,Potency,[8],inactive
same,Potency,[11],inactive
same,Potency,[12],inactive
same,Potency,[13],inactive
same,Potency,[14],inactive
same,outcome,[15],inactive
CC(C1CC1)C(O)(Cn1cncn1)c1ccc(Cl)cc1 (stereo not drawn),Potency,[1],inactive
same,outcome,[2],inactive
same,Potency,[3],inactive
same,Potency,[6],inactive
same,Potency,[7],inactive
same,Potency,[8],inactive
same,Potency,[10],inactive
same,Potency,[11],inactive
same,Potency,[12],inactive
same,Potency,[13],inactive
same,Potency,[14],inactive
same,outcome,[15],inactive
CCOP(=S)(OCC)Oc1ncn(-c2ccccc2)n1,Potency,[1],inactive
same,outcome,[2],inactive
same,Potency,[4],inactive
same,Potency,[6],inactive
same,Potency,[17],inactive
same,Potency,[18],inactive
same,Potency,[8],inactive
same,Potency,[10],inactive
same,Potency,[11],inactive
same,Potency,[12],inactive
same,Potency,[13],inactive
same,Potency,[14],inactive
same,outcome,[15],inactive
Nc1cc2c3c(c1)C(c1ccccc1)=N[C@@H](NC(=O)c1cccnc1)C(=O)N3CC2,Potency,[1],inactive
same,outcome,[2],inactive
same,Potency,[3],inactive
same,Potency,[4],inactive
same,Potency,[5],inactive
same,Potency,[6],inactive
same,Potency,[7],inactive
same,Potency,[18],inactive
same,Potency,[8],inactive
same,max response,[9],-6.57%
same,Potency,[10],inactive
same,Potency,[11],inactive
same,Potency,[12],inactive
same,Potency,[13],inactive
same,Potency,[14],inactive
same,outcome,[15],inactive
